Results published in the supplement of paper PMC13380429.
Structures can show the parent of a compound that is named as a salt.

tested on: Vero E6 infected with SARS-CoV-2; experiment: morphology score (similarity to uninfected cells); higher = more like uninfected cells; details: 24 h

| Compound | morphology score |
| --- | --- |
| O=C(c1ccccc1)C(O)c1ccccc1 (stereo unspecified) [benzoin] (10 µM) | -0.114 |
| CCOC(=O)c1ccc(OCCC2CCN(c3ccc(C)nn3)CC2)cc1 [pirodavir] (10 µM) | 0.0282 |
| CC(CC(C(N)=O)(c1ccccc1)c1ccccc1)N(C)C (stereo unspecified) [aminopentamide] (10 µM) | 0.0885 |
| CCCn1c(=O)c2[nH]cnc2n(-c2ccc(Cl)cc2)c1=O [arofylline] (10 µM) | 0.178 |
| Cc1ccc2c(c1)C1(CCN(CCc3nc(-c4ccccc4)oc3C)CC1)OC(=O)N2 (0.833333 µM) | 0.0199 |
| CO[C@@]1(NC(=O)C2SC(=C(C(N)=O)C(=O)O)S2)C(=O)N2C(C(=O)O)=C(CSc3nnnn3C)CS[C@@H]21 (stereo partly specified) [cefotetan] (10 µM) | 0.104 |
| C[S+]([O-])c1ccc(-c2nc(-c3ccc(F)cc3)c(-c3ccncc3)[nH]2)cc1 (stereo unspecified) (10 µM) | 0.0867 |
| c1ccc2sc(SN3CCOCC3)nc2c1 [N-oxydiethylenebenzothiazole-2-sulfenamide] (10 µM) | -0.00631 |
| Oc1ccc2c3c1O[C@H]1c4[nH]c5ccccc5c4C[C@@]4(O)[C@@H](C2)N(CC2CC2)CC[C@]314 [naltrindole] (10 µM) | -0.0968 |
| COCC[n+]1c2c(n(Cc3cnccn3)c1C)C(=O)c1ccccc1C2=O (0.833333 µM) | 0.0783 |
| C[C@H](N)Cc1c[nH]cn1 [alpha-methylhistamine-dihydrobromide-(S)-(+)] (10 µM) | 0.17 |
| OC[C@H]1O[C@@H](c2ccc(F)c(Cc3cc4ccccc4s3)c2)[C@H](O)[C@@H](O)[C@@H]1O [ipragliflozin-L-proline] (10 µM) | 0.0125 |
| CC(C)(O)c1coc(S(=O)(=O)NC(=O)Nc2c3c(cc4c2CCC4)CCC3)c1 (10 µM) | 0.0866 |
| COc1cc(C(=O)N2CCC(N3CCN(C)CC3)CC2)ccc1Nc1ncc2c(n1)N(C)c1ccccc1C(=O)N2C (0.833333 µM) | 0.0522 |
| Cc1cncc(CN2CCC(=C3c4ccc(Cl)cc4CCc4cccnc43)CC2)c1 [rupatadine] (10 µM) | -0.0273 |
| CC(=O)OC[C@H](N)C(=O)O [O-acetyl-L-serine] (10 µM) | 0.0719 |

| Compound | morphology score |
| --- | --- |
| O=C(C=Cc1ccccc1)NC(NC(=S)Nc1ccc(Cl)cc1)C(Cl)(Cl)Cl (stereo unspecified) (10 µM) | -0.143 |
| CN(C)CCc1c[nH]c2ccc(Cn3cncn3)cc12 [rizatriptan] (10 µM) | -0.00598 |
| CNC(=O)[C@H](Cc1c[nH]c2ccccc12)NC(=O)[C@@H](CC(=O)NO)CC(C)C [ilomastat] (10 µM) | -0.0294 |
| Cn1c(C#N)ccc1-c1ccc2c(c1)C(C)(C)OC(=S)N2 [tanaproget] (10 µM) | 0.0429 |
| NS(=O)(=O)c1ccc(-n2nc(C(F)(F)F)cc2-c2ccc(Cl)cc2)cc1 (10 µM) | 0.0527 |
| O=C(OC(C(F)(F)F)C(F)(F)F)N1CCC(C(O)(c2ccc3c(c2)OCO3)c2ccc3c(c2)OCO3)CC1 (10 µM) | 0.159 |
| C=CCCCCCCCCC(=O)[O][Zn][O]C(=O)CCCCCCCCC=C [zinc-undecylenate] (10 µM) | 0.0826 |
| Cn1cc(-c2ccc3c(c2)CCN3C(=O)Cc2cccc(C(F)(F)F)c2)c2c(N)ncnc21 (0.833333 µM) | 0.029 |
| CC[C@H](CC[C@@H](C)[C@H]1CC[C@H]2[C@@H]3CC=C4C[C@@H](O[C@@H]5O[C@H](CO)[C@@H](O)[C@H](O)[C@H]5O)CC[C@]4(C)[C@H]3CC[C@]12C)C(C)C [daucosterol] (10 µM) | 0.0785 |
| C[C@H]1CO[C@@H]2Cn3cc(C(=O)NCc4ccc(F)cc4F)c(=O)c(O)c3C(=O)N12 (10 µM) | -0.00851 |
| Nc1ncc2c(n1)CC(c1ccco1)CC2=O (stereo unspecified) (10 µM) | 0.0161 |
| CO[C@H]1C[C@@H]2CC[C@@H](C)[C@@](O)(O2)C(=O)C(=O)N2CCCC[C@H]2C(=O)O[C@H]([C@H](C)C[C@@H]2CC[C@@H](O)[C@H](OC)C2)CC(=O)[C@H](C)/C=C(\C)[C@@H](O)[C@@H](OC)C(=O)[C@H](C)C[C@H](C)/C=C/C=C/C=C/1C [sirolimus] (10 µM) | -0.126 |
| CCC(c1ccccc1)c1c(O)c2ccccc2oc1=O (stereo unspecified) [phenprocoumon] (10 µM) | 0.0901 |
| N[C@@H](CSCCCO)C(=O)O [fudosteine] (10 µM) | 0.0399 |
| CSc1ccc2c(c1)N(CCC1CCCCN1C)c1ccccc1S2 (stereo unspecified) [thioridazine] (0.833333 µM) | 0.304 |
